Screening results as filed in PubChem BioAssay.
p53 reactivator = mutant p53 re-activation in reporter cells; H1299 p53-A138V BP100-luciferase reporter, luminescence, 24 h; Potency, µM (top dose mostly 92.2 µM), without a hit: at the top dose activity change, positive = activation, actives largely listed as activators; 320,000 compounds, 0.063% hits; note: potency is the fitted concentration of half-maximal effect; % of control where 0% means no effect; nearly all actives have a fitted effect of over 45% in size
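H1299 (p53-null), stable ts p53-A138V + BP100-Luc; 1000 cells/well, Opti-MEM/10% FBS; cpd 4 pt, 1:5; 24 h, 37 deg C, 5% CO2; detection reagent 10 min RT; luminescence.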
uPA surface inh = cell surface uPA generation inhibition. cell surface uPA generation assay, qHTS. Potency, µM (titrated, usually from 38.3 µM), without a hit: top-dose activity change, negative = inhibition, most hits filed as inhibitors. 330,000 compounds, 0.31% hits. AID 540303; active = well fitted inhibition curve with a large enough effect; inconclusive = small, poorly fitted or top-dose-only effect; inactive = no such curve, though single readings can be large or run the other way; tested in mouse RAW 264.7 cells; note: potency is the fitted concentration of half-maximal effect; % is set by controls: 0 for no effect and ±100 for the full control effect; nearly all actives have a fitted effect of over 55% in size
BRCA1 expr up = BRCA1 expression activation; MCF7-BRCA1-FFLuc reporter, luminescence, 48 h; response scale: scaled: vehicle 0%, 10 µM genistein 100%; Potency, µM (doses to about 46.1 µM), without a hit: top-dose activation, hits mostly activators; 380,000 compounds, 1.1% hits; AID 624202; note: potency is the fitted concentration of half-maximal effect; nearly all actives have a fitted effect of over 80% in size
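48 h compound treatment of MCF7-BRCA1-FFLuc cells (phenol-red free MEM, 37 °C), then 15 min with luciferase substrate and luminescence imaging.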
TCR activator = activates T cell receptor signaling; primary human leukocytes, anti-CD3, IL-2 HTRF, 48 h; Potency, µM (doses to about 9.22 µM), without a hit: at the highest dose activation of IL-2 secretion, most hits filed as activators; AID 504894; 330,000 tested, under 10 active; note: % of control where 0% means no effect
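Readout: HTRF IL-2, Eu-cryptate/d2 antibody pair, 320nm excitation, 665nm emission. Stimulus: a-CD3 beads, no co-stimulation. Cells: primary human leukocytes. Exposure: 48 hr with compound.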
IL2 activator = activators of IL-2. activation, % (series mostly up to about 46 µM). IL-2 activation reporter assay, cell-based qHTS; stimulated with anti-CD3/CD4/CD28 beads; in transgenic mouse T cells. 360,000 compounds, 0.065% hits. AID 652025; in the data active = activation above about 50%; inconclusive = mostly about 30% to 49%; note: 0% is about no effect
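Readout: EGFP and DsRed signals by fluorescent plate cytometry. Unstimulated transgenic mouse T cells received compound 60 min before antibody-bead stimulation, then incubated 18 h at 37 degrees C.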
Active calls of the source: *; ? = inconclusive; . = not tested or not shown; ! = not active in a repeat; [ ] = another dose, or the depositor's remark. Shown are actives, neighbours in structure and some others; about 1.4% of the full set was active somewhere. Unless noted, calls come from the whole dose curve; as a rule, active = well fitted curve in the direction sought with a large enough effect; inconclusive = small, poorly fitted or top-dose-only effect, or another doubt; inactive = no such curve, though single readings can be large; an effect the other way counts as inactive or inconclusive.

SMILES	p53 reactivator	uPA surface inh	BRCA1 expr up	TCR activator	IL2 activator
COc1ccc(C)cc1NC(=O)CNC(c1ccccc1)c1ccc(C)cc1 (centres undefined)	21.8%	1.78µM*	-49.1%	-4.9%	-0.9
Cc1cccc(C)c1NC(=O)CSc1nccn1C	.	.	-8.4%	.	.
COC(=O)c1c(C)nc(C)c(C(=O)OC)c1-c1cccs1	-2.0%	-12.8%	-22.2%	0.0%	-0.7
CC(C(=O)N1CCCCC1)n1sc2ccccc2c1=O (centres undefined)	11.2µM*	-4.1%	?	0.1%[46.1 µM]	-0.1
Cn1cc([N+](=O)[O-])c(C(=O)Nc2ccc(-c3nc4ccccc4[nH]3)cc2)n1	?	-6.2%	7.94µM*	0.4%[46.1 µM]	-2.3
O=C(CN1C(=O)CCC1=O)c1ccc(-c2ccccc2)cc1	6.1%	0.1%	12.6µM*	-0.5%[46.1 µM]	1.0
Cc1ccc(-c2csc3ncnc(Sc4nnnn4-c4ccccc4)c23)cc1	.	.	-51.0%	.	.
Cn1cc(/C=C/c2cc[n+](C)cc2)c2cc(Cl)ccc21	-2.6%	-6.3%	-65.4%	7.9%	103.7*
CC1CCC(C(C)C)C(OC(=O)Cn2c(-c3ccccc3)[n+](C)c3ccccc32)C1 (centres undefined)	-16.6%	4.47µM*!	-86.0%	0.6%[46.1 µM]	-0.7
O=C(Nc1nccs1)OCc1ccccc1	.	-3.5%	14.1µM*	7.1%	-0.8
Cc1cc(C)nc(NC(=O)Nc2ccc(F)cc2F)n1	27.0%	3.9%	3.98µM*	2.9%	-1.0
CC(=O)c1ccc(NC(=O)c2cc(Cl)sc2Cl)cc1	?	-0.6%	3.98µM*	2.6%[46.1 µM]	0.2
O=C(Nc1cccc2ccccc12)c1ccc([N+](=O)[O-])s1	-12.1%	11.2µM*	-80.6%	4.9%[46.1 µM]	-2.1
C/C(=N/NS(=O)(=O)c1ccc(C)cc1)c1c(O)c2ccccc2oc1=O	-3.2%	-2.6%	-21.8%	0.0%	-0.2
O=C(Nc1cccc(F)c1)c1ccc2oc(=O)n(Cc3ccccc3)c2c1	.	.	-55.5%	.	.
c1ccc(-c2nc3ccccn3c2NCc2ccc3c(c2)OCO3)cc1	1.8%	-0.1%	5.8%	1.8%	-2.1
CCOc1ccc(-c2cnc(NCc3ccc(OC)cc3OC)n2C)cc1	.	.	0.1%	.	.
Cc1ccc(Cn2c(=O)n(CCCCC(=O)NCCc3ccc(Cl)cc3)c(=O)c3ccccc32)cc1	.	.	9.9%	.	.
[O-][N+](=NC1C=Cc2ccccc21)C1C=Cc2ccccc21 (centres undefined)	.	.	-8.4%	.	.
CCCCn1cnc2c(SCCc3ccccc3)nc(N)nc21	.	0.9%	60.9%	-0.2%	0.0
CCc1nnc(NC(=O)C=C(C)C)s1	?	0.7%	72.8%	6.5%[46.1 µM]	-0.1
NC1=NC(=O)/C(=C\c2ccc(-c3ccccc3[N+](=O)[O-])o2)S1	.	.	-26.8%	.	.
COc1cc(OC)cc(-c2cc3nc(C)c(CCC(=O)NCc4ccc(Cl)cc4)c(C)n3n2)c1	.	.	-29.1%	.	.
CCOC(=O)c1c(C)[nH]c(C)c1C(=O)COC(=O)/C=C/c1cccc(F)c1	-6.7%	3.1%	-9.2%	2.0%[46.1 µM]	0.0
Cn1cc(/C=C/c2cc[n+](C)cc2)c2cc(F)ccc21	1.1%	-3.1%	-76.6%	14.4%	205.6*
SMILES	p53 reactivator	uPA surface inh	BRCA1 expr up	TCR activator	IL2 activator
CC(C)Oc1ccc(C(=O)NCc2cccs2)cc1	7.2%	.	12.6µM*	7.5%	0.3
O=C(Nc1ccccc1Br)c1ccc(OC(=S)N2CCOCC2)cc1	0.1%	-0.2%	7.94µM*	2.3%	-0.9
O=C(Nc1ccccc1F)c1ccc([N+](=O)[O-])s1	?	.	-98.5%	-12.3%	-4.2
Cc1c(C(=O)N2C[C@@H](C)O[C@@H](C)C2)oc2c(F)cccc12	?	2.6%	11.2µM*	3.3%	1.9
S=C(Nc1nc2c(s1)CCCC2)NC1CC1	?	-2.8%	6.31µM*	-0.1%	-3.3
CC(C)(C)c1ccc(S(=O)(=O)CCc2ccccn2)cc1	?	-0.9%	14.1µM*	4.1%	-0.4
Cc1cccc(N2CCN(C(=O)CN3C(=O)COc4ccc(S(=O)(=O)N5CCCCCC5)cc43)CC2)c1C	.	.	7.9%	.	.
C=CC[n+]1ccc2ccccc2c1C	7.3%	-2.7%	1.2%	-1.2%	-0.9
CCOC(=O)CC(NC(=O)c1cc2cccc(OC)c2oc1=O)c1ccc(OC)cc1 (centres undefined)	16.1%	-6.1%	12.6µM*	-4.2%	0.6
COc1ccc(N2CCN(S(=O)(=O)c3ccc(C4CCCCC4)cc3)CC2)cc1	.	.	1.5%	.	.
Cn1c(NCc2ccc(Cl)cc2)nc2ccccc21	5.8%	-2.0%	4.47µM*	-2.9%	-0.9
Cc1cccc(N=c2oc3cc(O)ccc3cc2C(N)=O)c1	?	2.7%	11.2µM*	-5.7%	-1.1
COc1ccc(-c2cn3cccnc3n2)cc1Br	?	-13.7%	11.2µM*	-3.3%[46.1 µM]	-2.0
CS(=O)c1ccccc1-c1nc(-c2ccc(Cl)cc2)no1 (centres undefined)	3.6%	0.9%	11.2µM*	22.8%	1.4
CC(=O)N1CCc2cc(S(=O)(=O)NCCC(=O)Nc3cc(C)cc(C)c3)ccc21	9.3%	8.5%	-9.0%	6.1%	-1.9
CCOc1cccc(/C=C(/C#N)c2nc3ccccc3[nH]2)c1OCC(=O)O	11.9%	-18.0%	-9.7%	-5.3%	-0.7
O=S1(=O)N[C@@H](CC2CCCCC2)COc2cc(Br)ccc21	6.0%	1.58µM*	-14.4%	1.4%[46.1 µM]	-0.9
C/C(=N\NC(=O)c1ccccc1N)c1ccc(NC(=O)Cc2ccccc2)cc1	?	2.4%	66.2%	.	-0.2
Cc1ccn2cc(-c3cccc(NC(=O)CCC(=O)O)c3)nc2c1	.	3.55µM*	-12.4%	3.4%	3.4
Cc1cc(Nc2ccc(C)c(Cl)c2)n2nc(Cc3ccccc3)nc2n1	.	.	-10.7%	.	.
Cn1cccc1/C=N/NC(=O)c1cccs1	13.6%	3.6%	?	-1.5%	-0.2
O=[N+]([O-])c1nn(-c2ccc3c(c2)OCCO3)n(O)c1=Nc1ccc(Cl)cc1	-4.3%	-13.2%	-81.5%	-0.7%	0.3
Cc1ccn2cc(-c3cnoc3C)nc2c1	?	-7.7%	10µM*	0.6%	0.5
O=C(/C=C/c1ccc(F)cc1)N1CCCN(C(=O)/C=C/c2ccc(F)cc2)CC1	-1.2%	-4.2%	-4.1%	-2.7%[46.1 µM]	-6.2
C=CCN1c2ccccc2[C@]23C[C@@H](C(=O)OC)N(C(=O)c4cccs4)C2=NC(C(=O)OC)=C(C(=O)OC)[C@H]13	7.9%	6.31µM*	0.0%	1.8%	0.3
Cc1cc(C)cc(NC(=O)NCCc2c(C)nn(C)c2C)c1	.	.	0.7%	.	.
Cn1c(=S)[nH]c2sc3c(c2c1=O)CCC(C(C)(C)C)C3 (centres undefined)	20µM*	.	.	.	.
Cc1occc1C(=O)NC1CCCCCCC1	?	-8.9%	14.1µM*	0.1%[46.1 µM]	-4.2
CCOc1ccc(NC(=O)c2nc(S(=O)(=O)Cc3ccc(F)cc3)ncc2Cl)cc1	.	.	-65.4%	.	.
COc1ccc(OCc2ccc(/C=N\NC(=O)c3sccc3C)o2)cc1	10.1%	-13.8%	12.6µM*	-5.3%	-2.0
